Measurements: PubChem BioAssay AID1499 (Sanford-Burnham Center for Chemical Genomics, 2009)
Hit rate of the full screen: of about 93,000 compounds, about 65 (0.07%) were called active.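 Rule for the calls: active = 10 µM primary screen giving 50% or more activity, confirmed by 40% or more on retest at that dose; inactive = the rest.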 Shown is part of a subset that was picked to be rich in actives.

molecular target: Integrin beta-2 (Homo sapiens) + Integrin alpha-M (Homo sapiens) (UniProt P05107+P11215); test: agonists of integrin CD11b/CD18-fibrinogen binding – K562 cells, luminescence, primary screen (AID 1499); conditions: K562 CD11b/CD18 adhesion to fibrinogen, ATPlite luminescence; at 10 µM; stronger effect = higher value
Sequence (P05107 whole entry, looked up, other chains not shown): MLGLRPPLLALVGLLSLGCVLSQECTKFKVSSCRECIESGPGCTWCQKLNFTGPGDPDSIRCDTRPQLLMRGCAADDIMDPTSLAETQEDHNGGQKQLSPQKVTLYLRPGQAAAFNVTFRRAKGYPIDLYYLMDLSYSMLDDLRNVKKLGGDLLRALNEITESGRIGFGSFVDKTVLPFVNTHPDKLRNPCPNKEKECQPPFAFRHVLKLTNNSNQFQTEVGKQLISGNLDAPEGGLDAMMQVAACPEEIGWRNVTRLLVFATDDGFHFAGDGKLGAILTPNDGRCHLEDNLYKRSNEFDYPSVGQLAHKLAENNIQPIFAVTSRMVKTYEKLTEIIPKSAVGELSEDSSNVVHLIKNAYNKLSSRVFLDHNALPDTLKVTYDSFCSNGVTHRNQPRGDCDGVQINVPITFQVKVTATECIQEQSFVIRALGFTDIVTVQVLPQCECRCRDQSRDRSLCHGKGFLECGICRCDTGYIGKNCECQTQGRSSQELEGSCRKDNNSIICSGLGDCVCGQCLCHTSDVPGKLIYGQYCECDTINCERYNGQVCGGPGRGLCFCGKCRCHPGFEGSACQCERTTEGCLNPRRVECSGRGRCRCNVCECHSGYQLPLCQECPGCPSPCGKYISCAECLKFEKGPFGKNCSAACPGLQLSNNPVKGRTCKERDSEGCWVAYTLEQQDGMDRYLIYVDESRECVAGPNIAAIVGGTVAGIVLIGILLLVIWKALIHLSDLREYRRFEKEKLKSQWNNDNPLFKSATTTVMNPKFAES

activation, inactive:
O=C(COC(=O)Cn1cnc2ccccc21)Nc1cccc2c1C(=O)c1ccccc1C2=O 7.9%
CCN(CC)S(=O)(=O)c1ccc(C)c(NC(=O)COc2ccc(Br)cc2Cl)c1 -2.8%
Oc1c(Br)cccc1/C=N/Nc1c(F)c(F)c(F)c(F)c1F -10.4%
CCN(c1ccc(NC(=O)COC(=O)CCc2nc3ccccc3n2-c2ccccc2)cc1)C(C)C 5.2%
O=C(/C=C/c1ccccc1)Nc1nnc(SCC(=O)c2ccc3ccccc3c2)s1 59.6%
Cc1cc(C)cc(C(=O)N2CCN=C2SCc2ccc([N+](=O)[O-])cc2)c1 0.8%
COC(=O)c1ccc(C(=O)OC)c(NC(=S)N2CCN(c3cc(Cl)ccc3C)CC2)c1 -1.1%
CC(C)C(=O)Nc1ccc2c3c(cccc13)CC2 -4.8%
COC(=O)c1ccc(NC(=O)CSc2nncc3ccc(OC)c(OC)c23)cc1 3%
C/C(=N\NS(=O)(=O)c1ccc(Cl)cc1)c1ccc(NC(=O)c2ccco2)cc1 -2.4%
O=C(Nc1ccccc1)/C(=C/c1ccc([N+](=O)[O-])cc1)NC(=O)c1ccccc1 29.4%
O=C(Cn1cnc2ccccc21)N/N=C/c1ccco1 -5.8%
Cc1ccc(-c2nn(-c3ccccc3)cc2C(=O)Nc2cccc(S(=O)(=O)N3CCOCC3)c2)cc1 -0.1%
CCOC(=O)c1oc2c(CN3CCN(C)CC3)c(O)ccc2c(=O)c1-c1ccc(Br)cc1 2%
COc1ccc(NS(=O)(=O)c2ccc(NC(=O)c3ccc(N(C)S(C)(=O)=O)cc3)cc2)cc1 -3.8%
COc1cc(Cl)c(C)cc1NC(=O)[C@@H]1CCCN1C(=O)c1cccs1 -2.3%
COc1ccc(/C=C2/C(=O)OCc3cc(OC)c(OC)cc32)c(OC)c1 4%
Cc1c(C(=O)Nc2cccc(-c3nnc4n3CCCCC4)c2)oc2ccccc12 0.4%
O=C(Nc1nnc(C2COc3ccccc3O2)o1)c1ccc(F)cc1 (stereo unspecified) 3%
CCOC(=O)c1c(NC(=O)C2CCN(S(=O)(=O)c3ccc(Cl)cc3)CC2)sc2c1CCCC2 15.1%
Cc1ccc(NC(=S)N2CCN(c3ncccn3)CC2)cc1C -7.7%
O=C(Nc1cc(C(F)(F)F)ccc1Cl)C(=O)N1CCCCC1 10.3%
COc1ccc(Cl)cc1NC(=O)[C@@H]1CCCN1C(=O)c1cccs1 2.8%
COCCCNC(=O)Cn1cc(/C=C(\C#N)C(=O)N2CCN(c3ccccc3)CC2)c2ccccc21 0%
CCOc1ccc2c(=O)c(-c3ccc4c(c3)OCCCO4)c(C)oc2c1 3%
CC(NC(=O)CSc1nc2c(cc1C#N)CN(C)CC2)c1ccccc1 (stereo unspecified) -1.5%
O=C(NCC1CCCO1)/C(=C/c1ccc(Cl)cc1)NC(=O)c1ccccc1 (stereo unspecified) 0.2%
Cc1c(Br)c([N+](=O)[O-])nn1CC(=O)Nc1sc2c(c1C(=O)OC(C)C)CCC(C)C2 (stereo unspecified) 10.3%
CC(C)Nc1nnc(SCC(=O)/C=C2\N(C)c3ccccc3C2(C)C)s1 0%
CC(C)(C)OC(=O)N/N=C/c1ccc(C(=O)O)cc1 0.2%
CC(C)CNC(=O)COC(=O)c1ccccc1OCC(=O)Nc1ccc(Br)cc1 1%
Cc1ccc(-n2c(C)cc(C(=O)CSc3nnc4ccccn34)c2C)cc1 -2.4%
O=C(Cc1c[nH]c2ccccc12)N/N=C/c1cccc(F)c1 1%
CN(C)CCCNC(=S)NCc1ccc(Cl)cc1 2.8%
Cc1ccc(/C=N/NC(=O)CNC(=O)COc2ccccc2)o1 6.3%
CCC1CCCCN1C(=S)Nc1ccc(SC(F)F)cc1 (stereo unspecified) 1.7%
C/C(CC1CC(C)(C)OC1=O)=N/Nc1nc(-c2ccccc2)cs1 (stereo unspecified) -0.2%
Cc1ccc(O)c(CCc2ccccc2)n1 -3.8%
Cc1ccc(NC(=O)CC2C(=O)N(Cc3ccccc3)C(=S)N2NC(=O)c2cccc(F)c2)c(C)c1 (stereo unspecified) 2.6%
CC(=C/c1ccccc1)/C=N/NC(=O)c1cc(C)oc1C -1.7%
CCCn1c(C)cc(/C=C(\C#N)C(=O)OCC(=O)Nc2cc(OC)c(OC)c(OC)c2)c1C 3%
CCOc1ccc(NC(=O)COc2ccc(C(=O)NC3CCCc4ccccc43)cc2OC)cc1 (stereo unspecified) 37%
CCOC(=O)C1=C(C)N=C2c3ccccc3C(=O)C2C1c1ccc(Br)cc1 (stereo unspecified) 4.9%
O=C(CCCN1C(=O)/C(=C/c2ccco2)SC1=S)Nc1ccccc1 2.1%
CC(=O)N1CCN(CC(=O)Nc2ccc(SC(F)F)cc2)CC1 2.9%
COc1ccc(-c2csc(NC(=O)CCCc3cccs3)n2)cc1 -1.8%
O=C(Cc1ccc(-c2ccccc2)cc1)NC(c1ccccc1)c1ccccc1 0.5%
COc1cccc(NC(=O)C(Sc2nc3ccccc3c(=O)n2CC(C)C)c2ccccc2)c1 (stereo unspecified) 1%
O=C(COC(=O)Cn1cnc2ccccc2c1=O)NCC12CC3CC(CC(C3)C1)C2 5.2%
CC(=O)Nc1ccc(NC(=S)NC(=O)c2ccc([N+](=O)[O-])c(C)c2)cc1 0.9%
CCOc1ccc(/C=N/OCC(=O)NCc2cccs2)cc1 -0.5%
Cc1ccc(S(=O)(=O)Nc2nc(C)cc(N/N=C/c3ccc(O)cc3)n2)cc1 13.5%
Cc1c(C(=O)NCCCc2ccccc2)cccc1[N+](=O)[O-] -3.8%
CCOC(=O)c1c(/N=C/c2cc(C)ccc2O)sc2c1CCC2 -6%
Cc1nc(-c2ccc(NC(=O)c3cccs3)cc2)cs1 -4.6%
COc1ccccc1CN(C)C(=O)C1(c2ccc(Cl)cc2)CC1 11.3%
O=C(NNC(=S)Nc1ccc(Br)cc1Cl)c1ccco1 -7.7%
N#CCOc1ccc(C2=NO[C@@H]3[C@@H]4C[C@@H]([C@H]5C(=O)N(c6ccc7c(c6)OCO7)C(=O)[C@@H]45)[C@H]23)cc1 0.6%
O=C(COC(=O)c1ccc(Cl)nc1)NCc1ccc2c(c1)OCO2 4%
CCOc1ncccc1C(=O)N(C)CC(=O)Nc1ccc(F)cc1 -3.5%
Cc1ccc(NC(=O)C(=O)NCc2ccc(/C=N/NC(=O)c3c(C)nc4cc(C)ccn34)o2)cc1 100%
Cc1ccc(-c2nnc(SCC(=O)N/N=C/c3cccs3)n2-c2ccc(C)cc2)cc1 9%
CCCC(=O)Nc1cccc(NC(=S)NC(=O)C(C)Oc2ccc(Cl)cc2Cl)c1 (stereo unspecified) -4.3%
CC(NC(=S)Nc1ccccc1)C1COc2ccccc2O1 (stereo unspecified) -1.1%
COc1ccc(OCC(O)CNC(=O)Nc2ccc(Cl)cc2)cc1 (stereo unspecified) 7.7%
Cc1ccc(-c2nc(C)sc2CC(=O)OCC(=O)Nc2c(F)cccc2F)cc1 -4%
COc1ccc(C(CC(=O)Nc2ccc(C)cc2)NC(=O)C(F)(F)F)cc1 (stereo unspecified) -0.4%
O=C(CN1CCN(c2ccccn2)CC1)N1CCc2ccccc21 3.8%
Cc1cc(C(=O)CSc2nc(N)cc(=O)[nH]2)c(C)n1-c1cccc(F)c1 16.6%
c1ccc(C2=Nc3cccc4cccc(c34)N2)cc1 7%
N#C/C(=C/c1cccc([N+](=O)[O-])c1)c1nnc2n1CCCCC2 1.1%
COc1ccc(CCNC(=O)CSc2nc(-c3ccc(OC)c(OC)c3)ccc2C#N)cc1 8.9%
COc1cccc(N(C(=O)C2COc3ccccc3O2)C(C(=O)NC2CCCCC2)c2ccc(O)cc2)c1 (stereo unspecified) -0.8%
Brc1ccc(-c2csc(N/N=C/c3ccc4c(c3)OCO4)n2)cc1 18.4%
Cc1cccc(NC(=O)Cn2c(=O)n(Cc3ccccc3)c(=O)c3c(C)c(C)sc32)c1 6.7%
N#Cc1c(-c2ccc(F)cc2)cc(C2CC2)nc1SCC(=O)c1cccs1 12.6%
CC(C)NC(=S)N1CCN(S(C)(=O)=O)CC1 0.6%
Cc1cccc(OCc2ccc(C(=O)Nc3ccc(F)cc3)cc2)c1 -6.2%
Clc1cccc(N=C2NN=C(c3ccc4c(c3)OCCO4)CS2)c1 4.8%
C=CCn1c(SCn2nnc3ccccc3c2=O)nnc1-c1ccc(Cl)cc1 4.1%
COc1ccc2c(CN3CCN(S(=O)(=O)c4cccs4)CC3)cc(=O)oc2c1 1.6%
CCn1c2ccccc2c2cc(NC(=O)COC(=O)c3ccccc3Br)ccc21 0.6%
O=C(NCCc1ccccn1)c1cc(-c2ccc(Cl)cc2)nc2ccccc12 0.7%
Cc1cccc2cc(CN(Cc3cccs3)C(=S)NCc3ccco3)c(=O)[nH]c12 3.8%
Cc1cc([N+](=O)[O-])ccc1NC(=O)C1CCCO1 (stereo unspecified) 1.8%
COc1ccc(OC)c(/C=C/C(=O)OCC(=O)Nc2ccc3c(c2)OCCO3)c1 -3.7%
Cc1cccc(NC(=S)Nc2ccc3cn[nH]c3c2)c1 0.1%
COC(=O)C1=C(NC(=O)C(C)(C)C)CCS1 1.8%
O=C(Nc1nnc(SCc2ccccc2Cl)s1)c1cccc([N+](=O)[O-])c1 -9.7%
Cc1ccc(NC(=O)Nc2ccccc2)c(Br)c1 12.1%
Cc1sc2ncnc(Sc3nc4ccccc4s3)c2c1C 12.1%
